Rows were chosen to be rich in hits. Some 4.6% of all compounds tested hit in one or more screens of this group.
D1 PAM – human D1 dopamine receptor positive modulation; P21728; HEK293 TREx D1 cells, calcium flux, dopamine EC20 potentiation; potentiation, % at 10 µM; 360,000 tested, 0.036% active; AID 504651; in the data active means potentiation above about 30%; further: 0% is about no effect
TRHR agonist – TRH receptor (human) agonism | TRHR cells, calcium flux fluo-8, FDSS agonist mode | activation, % at 2 µM | 360,000 tested, 0.18% active | AID 493084; further: 0% is about no effect
Target sequence (P34981 whole entry, looked up): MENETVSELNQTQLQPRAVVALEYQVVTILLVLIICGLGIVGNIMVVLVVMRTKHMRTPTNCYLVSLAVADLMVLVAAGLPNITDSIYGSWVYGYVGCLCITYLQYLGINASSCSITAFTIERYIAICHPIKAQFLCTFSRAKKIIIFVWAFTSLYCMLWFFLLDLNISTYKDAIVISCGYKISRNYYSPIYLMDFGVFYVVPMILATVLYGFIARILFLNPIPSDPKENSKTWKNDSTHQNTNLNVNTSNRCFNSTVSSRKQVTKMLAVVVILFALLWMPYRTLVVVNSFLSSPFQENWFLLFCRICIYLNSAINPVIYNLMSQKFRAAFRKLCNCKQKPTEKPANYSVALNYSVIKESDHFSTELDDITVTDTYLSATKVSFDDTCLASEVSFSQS
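Agonist-mode FDSS calcium read (Ex 480/Em 530, 1 s cycles) in 1536-well TRHR cells with fluo-8 dye, after 10-cycle baseline and 23 nL compound addition; TRH at EC20 (10 nM final) added afterwards for the enhancer phase.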
D1 antagonist – antagonists of human D1 dopamine receptor. HEK293 TREx D1 cells, calcium flux, dopamine EC80; stronger effect = lower value. activity change, negative = inhibition, % at 10 µM. 360,000 tested, 3.2% active. AID 504652; in the data active means activity change below about -30%; further: on the % scale 0 is the no-effect control and ±100 the full control effect
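Inducible Hek293 Trex D1 cells (tetracycline, overnight, 30 C). Calcium dye 30–90 min RT. Antagonist mode: EC80 dopamine added after 180 s compound read.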
D1 ag – activates the human D1 dopamine receptor; P21728; HEK293 T-REx D1 cells, calcium flux, agonist mode; activation, % at 2 µM; 360,000 tested, 1% active; further: 0% is about no effect
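Inducible HEK293 T-REx D1 cells, force-coupled to calcium signalling, were plated at 4000 cells/well with tetracycline and held overnight at 30 C. After no-wash calcium dye loading, compound-evoked calcium rise over 180 s flagged agonists.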
TRHR PAM – TRH receptor (human) allosteric enhancement; AID 493056; TRHR cells, fluo-8 calcium fluorescence, EC20 TRH enhancement; P34981; 360,000 tested, 0.66% active; enhancement, % at 2 µM; in the data active means enhancement above about 30%; further: 0% is about no effect
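TRHR-expressing cells loaded with fluo-8 calcium dye were read kinetically (ex 480/em 530) during compound addition, then stimulated with an EC20 of TRH (10 nM final). Enhancement of the Gq-mediated intracellular calcium response was scored.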
Epigenetic reg – epigenetic control regulation, reporter derepression; Potency, µM (doses to about 53.9 µM), for inactives: at the highest dose GFP activation, hits mostly activators; 280,000 tested, 0.2% active; murine LDR cells, GFP reporter derepression, 30 h; active means well fitted activation curve with a large enough effect; inconclusive means small, poorly fitted or top-dose-only effect; further: potency means the concentration at half of the fitted maximal effect; % of control where 0% means no effect; nearly all actives have a fitted effect of over 60% in size
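GFP-positive cell count by laser-scanning cytometry (objects 20–120 um) after 30 h, 37 C compound exposure of murine LDR cells; reporter is CMV-GFP integrated at a silenced locus, inducible by HDAC or DNMT inhibitors.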
Active calls of the source: *; ? = inconclusive; nt = no result given; [ ] = another dose, or the depositor's remark. Unless noted, no stated cut-off is given here; in the data, active means activation above about 30%; inactive means the rest.

SMILES	D1 PAM	TRHR agonist	D1 antagonist	D1 ag	TRHR PAM	Epigenetic reg
Clc1nc(-c2ccccn2)nc2scc(-c3ccccc3)c12	-6	0	-16	17	40*	2%
COc1ccc(C(=O)Nc2ccccc2C(=O)OCc2cc(=O)n3c4c(sc3n2)CCCC4)cc1	0	1	2	-2	1	5%
Nc1ccc(NC(=O)c2ccc(C(=O)Nc3ccc(N)cc3)cc2)cc1	6	1	-12	2	8	2%
Cc1ccc(NC(=O)Cc2noc3ccccc23)nc1	0	1	-32*	2	27	-1%
CCC1CCCCN1C(=O)c1cc(COc2ccc(-n3cncn3)cc2)on1 (centres undefined)	-10	-1	-34*	17	5	nt
CC(C)(C)c1ccc(S(=O)(=O)c2cnc(SCC(=O)Nc3ccc4c(c3)OCCO4)[nH]c2=O)cc1	0	0	-14	0	-3	9%
COc1ccccc1N1CCN(C(=O)c2cn(C)c3ccc(S(=O)(=O)N(C)C4CCCCC4)cc3c2=O)CC1	-1	-1	2	2	3	-2%
COc1ccc(-c2cc(C(=O)NCCc3ccc(OC)c(OC)c3)c3ccccc3n2)cc1	0	-1	-8	1	-6	0%
COc1ccc(CNC(=O)c2cc(-c3cccs3)nc3ccccc23)c(OC)c1	-1	-2	-46*	4	6	0%
CCOc1ccccc1NC(=O)CSc1nc2c(oc3ccccc32)c(=O)n1-c1ccc(C)c(C)c1	0	1	7	4	2	0%
COc1ccc(C2=NCCc3cc(OC)c(OC)cc32)cc1	-12	0	-61*	3	3	-3%
COc1ccc2c(c1)c1c(c(=O)n(-c3ccc(OC)c(OC)c3)c(=O)n1Cc1ccccc1F)n2C	-2	1	-9	4	2	4%
Cc1cc(C)c(S(=O)(=O)NCCC2CCCN2C)c(C)c1 (centres undefined)	-10	0	-30*	6	-5	0%
O=C(CSc1ccc(F)cc1)Nc1ccc2c(c1)C(=O)NC2=O	-10	-1	-37*	12	5	nt
CCOc1ccc(CCNc2ncnc3onc(C)c23)cc1OCC	-5	1	-22	26	-12	5%
CC(=O)c1ccc(N2CCN(C(=O)Nc3ccc(Cl)cc3)CC2)cc1	-2	-1	-51*	14	-8	-3%
CCOc1ccc(C(=O)Nc2ccc(N3CCN(C)CC3)cc2)cc1Br	-8	0	-35*	4	-11	3%
CCN(CC(=O)Nc1ccccc1OC)C(=O)CCc1ccccc1	5	0	7	-3	39*	nt
CCc1c(C)nc2nncn2c1NCc1ccc(Cl)cc1	-3	3	-2	5	-5	-1%
CCN1CCN(CCCNC(=O)c2cc3c(=O)n(C)c4ccccc4c3s2)CC1	-2	0	7	3	5	0%
C=C(C)c1cccc(C(C)(C)NC(=O)N2CCN(c3ccc(OC)cc3)CC2)c1	-7	0	-37*	0	-3	2%
C/C(=N\Nc1ccc(C(=O)O)cc1)c1ccc(Br)cc1	-6	0	-9	1	0	1%
CCOc1ccc2nc(NC(=O)C(NS(=O)(=O)c3cccc4nsnc34)C(C)C)sc2c1 (centres undefined)	-6	-1	-33*	0	-5	1%
COc1ccccc1CNC(=O)CS(=O)(=O)Cc1nc(-c2ccccc2C)oc1C	0	0	5	0	2	-1%
COc1cc(S(=O)(=O)N2CCCCC2)ccc1NC(=O)c1ccccc1Cl	-3	-1	-18	2	-1	0%
SMILES	D1 PAM	TRHR agonist	D1 antagonist	D1 ag	TRHR PAM	Epigenetic reg
O=c1c2sccc2n(Cc2cc(=O)n3ccccc3n2)c(=O)n1-c1cccc(C(F)(F)F)c1	0	-2	-15	-3	2	-2%
COc1ccc(CN2CCN(Cc3c[nH]c4ccccc34)CC2)cc1	1	2	3	5	4	nt
CCOc1cccc2cc(-c3nc(-c4ccccc4C)no3)c(=O)oc12	-4	0	-15	2	-3	-1%
CCN(CC)C(=O)c1sc2c(c1C)c(=O)n(-c1ccc(OC)cc1OC)c(=O)n2CC(=O)Nc1ccccc1	-2	0	2	27	-7	-1%
O=C(CO)N/N=C/c1ccccc1F	4	0	4	3	-6	-3%
CCOc1ccc(/C=C/c2nc(C#N)c(NC3CCCCC3)o2)cc1	0	-1	-38*	5	-7	-2%
O=C(CC1N=C2c3ccccc3N=C(SCC(=O)Nc3cccc(Cl)c3)N2C1=O)NCc1cccs1 (centres undefined)	-3	2	-12	8	-13	2%
CCCC(=O)Nc1ccc2nn(-c3ccc(CC)cc3)nc2c1	1	1	20	3	-1	2%
COc1cccc(C(=O)Nc2nc3c(s2)CN(C)CC3)c1	-3	0	9	99*	24	2%
CC(=O)c1cccc(NC(=O)N2CCN(S(C)(=O)=O)CC2)c1	-5	0	-5	2	34*	0%
O=C(Nc1ccc(C(=O)Oc2ccccc2)c(O)c1)c1ccco1	-2	0	-36*	12	2	1%
CCC(CCC(C)C1CCC2C3CC=C4CC(OC(C)=O)CC[C@@]4(C)C3CC[C@@]12C)C(C)C (some centres undefined)	nt	nt	nt	nt	nt	-1%
CCc1nnc(SCC(=O)Nc2ccc(Cl)cc2F)c2cc3occc3n12	-1	0	7	1	3	5%
CNC1=CN=C(c2ccccc2)c2cc(Cl)ccc2N1	nt	nt	nt	nt	nt	-1%
O=C1CC(c2ccccc2)Cc2[nH]c(=O)c(-c3nc(-c4ccc(F)cc4)cs3)cc21 (centres undefined)	0	1	6	3	-6	4%
O=c1cc(CN2CCN(S(=O)(=O)c3ccccc3)CC2)nc2sc(-c3ccccc3Cl)nn12	3	-1	1	0	1	-2%
O=C(c1cccc(Cl)c1)N1CCN(Cc2ccc3c(c2)OCO3)CC1	-3	0	-3	2	0	nt
COCCCn1c(=O)c2sccc2n(Cc2cccc(F)c2)c1=O	-3	-1	-36*	3	-11	nt
O=C(Nc1ncc(S(=O)(=O)c2ccc([N+](=O)[O-])cc2)s1)c1ccccc1F	8	8	-12	38*	4	0%
COc1ccc(-c2nnc(SCC(=O)c3ccc([N+](=O)[O-])cc3)o2)cc1OC	-1	-1	-15	0	-2	0%
CCN(Cc1ccccc1)S(=O)(=O)c1ccc(S(=O)(=O)N(Cc2cccc(OC)c2)CC2CCCO2)cc1 (centres undefined)	-3	6	12	31*	4	-7%
Cc1c(C(=O)Nc2ccc(Oc3ccccc3)cc2)sc2nc3n(c(=O)c12)CCC3	-4	0	-51*	8	-4	-1%
O=C(CN1c2ccccc2Sc2ccccc21)NNC(=O)Nc1ccc(Cl)c(Cl)c1	-11	0	-3	2	-2	3%
